Ba CapD inh = inhibitors of Bacillus anthracis CapD enzyme. z-score (concentration not given with the values). 140,000 tested, 0.23% active. purified CapD enzyme, fluorescence intensity read-out; active compounds read low. AID 492967; in the data active = z-score mostly below about -2.9, no sharp cut-off; inactive = mostly above about -1.9
AID504770 = E. coli YBA685 growth inhibition, screen for V. cholerae RctB inhibitors | E. coli YBA685 rctB-dependent plasmid, OD600 growth, 3 h; active compounds read low | z-score (test concentration not listed) | 130,000 tested, 0.27% active; in the data active = z-score below about -2, passing the limit was not always enough
Hits are given with their value; - = inactive; . = no result shown; ! = not confirmed by another sample. The list is not random: actives were taken first. Their share in the collection is about 0.36%.

SMILES | Ba CapD inh | AID504770
COc1cccc(/C=C2/CC(C(C)(C)C)C/C(=C\c3cccc(OC)c3OC)C2=O)c1OC (stereo not given) | -9.2 | -
CCOc1ccc(N(CC)C(=O)CN2C(=O)C3C4C=CC(C4)C3C2=O)cc1 (stereo not given) | - | -
COc1cccc(NC(=S)/N=C(\N)Nc2nc(C)c3ccccc3n2)c1 | -5.9 | -
CSC1=NSC2=NC(=O)/C(=C\c3ccc(-c4ccccc4)o3)C(=N)N12 | - | -
C/C(=C\C(=O)c1ccc(C)o1)Nc1ccc(C(=O)O)cc1C | -4 | -
CCn1nc(C(=O)NCCc2ccc(OC)cc2)c2ccccc2c1=O | . | -
Cc1c(N2C(=O)CSC2=S)c(=O)n(-c2ccccc2)n1C | . | -
O=C(CCn1c(=O)c2ccccc2n(CC(=O)Nc2ccccc2)c1=O)NCCc1ccccc1 | -5.6 | -
CN(C)C(=O)N1CCC(c2nc(-c3ccc(S(C)(=O)=O)cc3)no2)CC1 | - | .
O=C1S/C(=C\c2ccco2)C(=O)N1c1ccccc1 | -2.4 | -
Cc1noc(C)c1COc1cccc(C(=O)N2CCc3ccccc32)c1 | . | -2.5
O=C(Nc1cccc(Cl)c1)Nc1cccc(Cl)c1 | - | .
CSc1ncc2c(c1C#N)CCCC2 | - | -
O=c1sn(-c2ccc(F)c(Cl)c2)c(=O)n1C1Cc2ccccc2C1 | - | -3.3
CC1CCCCC1NC(=O)CSc1nnc(-c2ccccc2Br)o1 (stereo not given) | . | -
O=C(N/N=C/c1c(Cl)cccc1Cl)c1sc2ccccc2c1Cl | - | .
Cc1ccccc1N=C1c2ccccc2-c2ncccc21 | - | .
CCSC(=S)NC1CCS(=O)(=O)C1 (stereo not given) | - | -
O=C1NC(=O)C(=Cc2ccc(OCc3ccc(C(=O)O)cc3)c(Br)c2)C(=O)N1 | - | .
COc1ccc(N/C(C)=C/C(=O)c2ccccc2)cc1 | - | -
CCOC(=O)C1=NN(C(=O)c2ccc([N+](=O)[O-])cc2)C(O)(c2ccc(Cl)cc2)C1 (stereo not given) | - | .
CN(C)S(=O)(=O)Oc1ccccc1C(=O)Nc1ccc(Cl)cc1 | - | .
Fc1cccc(Cl)c1CSCc1c(F)cccc1Cl | - | .
CN(C)C(=O)ONC(=O)Cc1ccccc1 | - | -3.9
CC(=O)Oc1cc(OC(C)=O)cc(C(=O)O)c1 | -8.7 | .
SMILES | Ba CapD inh | AID504770
COc1ccc(CCNC(=O)CCCn2c(SCC(=O)c3ccccc3)nc3ccccc3c2=O)cc1OC | - | .
O=S1(=O)C=C(SCCN2CCOCC2)c2ccccc21 | - | -3.4
O=S(=O)(c1ccccc1)N1CCC(c2nc(-c3cccc(C(F)(F)F)c3)no2)CC1 | - | .
CCc1nc(CN2CCN(c3ccc(C(F)(F)F)cn3)CC2)c(C)[nH]1 | - | -
Cc1cccc(Cl)c1S(=O)(=O)NC(Cc1ccccc1)C(=O)NC1CCCCC1 (stereo not given) | - | .
O=C1OC(c2ccccc2)=N/C1=C\C=C\c1ccccc1 | - | -
Cc1csc(NC(=O)CSCC(=O)O)c1-c1nc2ccccc2s1 | -2.4 | -
CCOc1cc(-c2nc3sc4c(c3c(=O)[nH]2)CCCC4)ccc1OCCOc1ccc(C(C)CC)cc1 (stereo not given) | - | .
Cn1c(=O)c2ccccc2n(Cc2ccc(Cl)cc2)c1=O | . | -
Cc1ccc(Nc2nc3nonc3nc2Nc2c(C)n(C)n(-c3ccccc3)c2=O)cc1C | - | .
O=C(Nc1cccc(Cl)c1)Nc1ccc2c(c1)oc1ccccc12 | - | -
CC(C)C(=O)Nc1ccc(-c2nc3ccccc3c(=O)o2)cc1 | - | -
COc1ccc(NC(=O)CSC2=C(C#N)C(c3ccc(Cl)cc3)C(C(=O)OC(C)C)=C(C)N2)cc1 (stereo not given) | - | .
S=C(S)N1CCCCC1 | - | -5.2
O=c1[nH]cnc2c1sc(=S)n2-c1ccccc1 | -5.43! | -
O=C(O)C1Sc2[nH]c(=O)sc2C2c3ccc(O)cc3OC(=O)C12 (stereo not given) | -8.79 | -
Cc1ccc(C)n1-c1cccc2cccnc12 | . | -
N#Cc1c(F)cccc1NC(=O)c1ccc(Cl)cc1Cl | - | .
Cc1cc(/N=C/c2cc(C)n(Cc3ccccc3)c2C)n(CCC#N)n1 | - | -
CSC(=CC(=O)c1ccccc1F)SC | -4.1 | -
COc1cccc(/C=C2/CCC/C(=C\c3cccc(OC)c3OC)C2=O)c1OC | - | -
CO/N=C/c1ccc(N2CCN(C(=O)c3cccs3)CC2)c([N+](=O)[O-])c1 | - | .
Cc1ccc(C(=O)CCC(=O)O)s1 | . | -3.3
COc1ccc(C(=O)NC(C)Cc2ccccc2)cc1 (stereo not given) | - | -
CCN1C(=O)/C(=C2/Sc3ccc(OC)cc3N2C)OC1=S | - | -
CCCN1CCC(N(C(=O)C2CC2)c2ccc3[nH]c(C(C)(C)C)cc3c2)CC1 | - | .
